Source: PubChem
GLP1R ag = qHTS of GLP-1 Receptor Agonists. HEK293 GLP-1R CRE-luciferase, luminescence, 4-6 h; cells express a hypersensitive GLP-1R form. AID 624172, 2012. 0.007% of 380,000 active. Potency, µM (series often up to 45.6 µM), usual class: activators. Glucagon-like peptide 1 receptor (Homo sapiens), P43220
Target sequence (P43220 whole entry, looked up): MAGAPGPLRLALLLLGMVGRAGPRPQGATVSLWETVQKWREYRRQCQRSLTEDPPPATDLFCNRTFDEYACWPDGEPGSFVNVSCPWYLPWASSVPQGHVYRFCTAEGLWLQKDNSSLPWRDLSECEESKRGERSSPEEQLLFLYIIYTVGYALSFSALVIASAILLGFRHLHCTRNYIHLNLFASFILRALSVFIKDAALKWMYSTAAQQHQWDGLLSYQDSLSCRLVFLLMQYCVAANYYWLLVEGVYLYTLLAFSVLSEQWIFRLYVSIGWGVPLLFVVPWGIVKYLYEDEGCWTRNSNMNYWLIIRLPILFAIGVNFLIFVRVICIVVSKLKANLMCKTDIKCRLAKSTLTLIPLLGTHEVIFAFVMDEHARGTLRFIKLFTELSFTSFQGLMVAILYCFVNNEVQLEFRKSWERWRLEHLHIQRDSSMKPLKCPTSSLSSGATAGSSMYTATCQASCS
D3 antag = qHTS of D3 Dopamine Receptor Antagonist: qHTS | 2.5% of 360,000 active | D(3) dopamine receptor (Homo sapiens), P35462 | max response, negative = inhibition, % | D3R cells, DiscoveRx beta-arrestin luminescence, antagonist mode; stronger effect = lower value; in the data active means max response below about -50%; inconclusive means no clear call, values can overlap the other calls
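Cells expressing the human receptor were seeded at 1500 cells/well, incubated overnight at 37 degrees C in 5% CO2, then exposed to library compounds with dopamine controls for 90 minutes at 37 degrees C before luminescent detection.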
D3 ag = qHTS of D3 Dopamine Receptor Agonist: qHTS; D(3) dopamine receptor (Homo sapiens), P35462; D3R DiscoveRx beta-arrestin cells, luminescence, 90 min; max activation, %; 0.58% of 410,000 active; AID 652048, 2013; in the data active means max activation above about 30%
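Cells at 1500/well, incubated overnight, then treated with pinned compounds (dopamine as control) for 90 min at 37 degrees C. DiscoveRx reagent added for 30 - 60 minutes at room temperature; luminescence read.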
GLP1R inv ag = qHTS of GLP-1 Receptor Inverse Agonists (Inhibition Mode); Potency, µM (top dose mostly 38.3 µM), hits mostly inhibitors; 1.6% of 410,000 active; Glucagon-like peptide 1 receptor (Homo sapiens), P43220; HEK293 GLP-1R CRE-luciferase, luminescence, 24 h; GLP-1R form is constitutively active; further: nearly all actives have a fitted effect of over 55% in size
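Assay principle: reduced luminescence from a cAMP-responsive reporter in HEK293 cells co-expressing a constitutively active GLP-1R. Conditions: 24 hr compound incubation, 37 deg C, 5% CO2.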
Each line names hits and unclear results; the compound was inactive in the other large screens. Rows were chosen to be rich in hits. Some 4.3% of all compounds tested hit in one or more screens of this group. Unless noted, the call rests on the fitted dose curve; in most records, active means well fitted curve in the direction sought with a large enough effect; inconclusive means small, poorly fitted or top-dose-only effect, or another doubt; inactive means no such curve, though single readings can be large; an effect the other way counts as inactive or inconclusive.

CCOc1ccc(OCC)c(NC(=O)CN2CCN(c3cc(C)ccc3C)CC2)c1	GLP1R inv ag 13µM
COc1ccc(CC(=O)NC(C)CCc2ccccc2)cc1OC (centres undefined)	none
CCc1sc(C(=O)Nc2nc(C)cs2)cc1C	GLP1R inv ag 10µM
COc1ccc2cc(CNc3ccc(OC)c(OC)c3)c(=O)n(CC(=O)Nc3ccc(C)cc3)c2c1	none (no result: D3 antag)
O=C(c1ccccc1)c1coc2ccc(O)c(Cl)c12	D3 antag -52
CCOc1ccc([C@@H]2CC=C(C(=O)O)[C@H](c3ccc(Cl)cc3)N2S(=O)(=O)c2ccc(C)cc2)cc1	D3 antag -73, GLP1R inv ag inconclusive
Cc1cc(C)n(-c2nc(NCCN(C)C)c3c4c(sc3n2)COC(C)(C)C4)n1	GLP1R inv ag inconclusive
COc1cc(OC)c(N(C)S(=O)(=O)c2cccc(C(=O)OCC(=O)N(C)Cc3ccccc3)c2)cc1Cl	GLP1R inv ag inconclusive
O=C1/C(=C\c2ccc(O)cc2)SC(=S)N1Cc1ccccc1	D3 antag -81.9, GLP1R inv ag 11.2µM
Cc1cccc(OCC(=O)Nc2ccccc2C(=O)OCc2cc(=O)n3nc(C4CC4)sc3n2)c1	none (no result: GLP1R ag, D3 antag)
COc1ccc(OC)c(NC(=O)CCN2CCN(c3ccccc3)CC2)c1	D3 antag -53, D3 ag 30
CC(C)Oc1ccc2ccccc2c1CNC[C@H]1O[C@@H](n2ccc(N)nc2=O)[C@H](O)[C@@H]1O	none
COc1cc([C@@H]2c3cc4c(cc3[C@@H](O[C@@H]3O[C@H]5CO[C@H](C)O[C@H]5[C@H](O)[C@@H]3O)[C@H]3COC(=O)[C@H]23)OCO4)cc(OC)c1OP(=O)(O)O	none (no result: D3 antag, D3 ag, GLP1R inv ag)
O=C(COc1ccc2c(c1)C(=O)CC1(CCCCC1)O2)NCc1ccccn1	none
CN(C)CCCOc1ccc(C(C)(C)c2ccccc2)cc1	D3 antag -68.5, GLP1R inv ag inconclusive
CCOc1cccc(/C=N/NC(=S)Nc2cc(S(=O)(=O)N3CCOCC3)ccc2N2CCOCC2)c1O	GLP1R inv ag 5.01µM
CC1CCN(C(=O)Cn2cc(SCC(=O)NCc3ccccc3Cl)c3ccccc32)CC1	GLP1R inv ag 10µM (no result: GLP1R ag, D3 antag)
COc1cc(-c2nn3c(COc4ccccc4)nnc3s2)cc(OC)c1OC	none
CCCCCCC1CC(CSC(=N)N)OC1=O (centres undefined)	D3 antag -59, GLP1R inv ag inconclusive
COc1ccc(OCCN2CCC(C(=O)NC(c3ccc(OC)cc3)c3ccccn3)CC2)cc1 (centres undefined)	D3 antag -67
Cc1ccc(C)c(N2CCN(CCCNC(=O)Cn3cc4c(n3)CCC(C)C4)CC2)c1 (centres undefined)	D3 antag -60
CC1(C(=O)Nc2cccc(C(F)(F)F)c2)Cc2c(-c3cccc(C(N)=O)c3)ccnc2O1 (centres undefined)	none
CC(C)(C)C1CCC(OCC(O)CN2CCCC2)CC1 (centres undefined)	none
CC1CN(c2nc3ccccc3nc2SCC(=O)Nc2cccc(C(F)(F)F)c2)CC(C)O1 (centres undefined)	GLP1R inv ag 11.2µM
Cc1cc(NC(=O)CSc2nc(-c3cccs3)cc(C(F)(F)F)n2)no1	GLP1R inv ag inconclusive
COc1ccc(C(=O)N2CCN(CCNC(=O)C(=O)Nc3ccc(Br)cc3)CC2)cc1	none
Nc1nnnn1/N=C/c1ccc(N2CCCCC2)c([N+](=O)[O-])c1	D3 antag -54
COc1cc(C(C)=O)ccc1OCc1cn(CC(=O)c2ccc(O)cc2)nn1	D3 antag -72
COc1ccc(-c2nc(CN3CCN(Cc4cccc(Cl)c4)CC3)c(C)o2)cc1	D3 antag -60.3, GLP1R inv ag inconclusive
CCC(Oc1ccc(F)cc1)C(=O)Nc1c(C(=O)c2ccc(C)cc2)oc2ccccc12 (centres undefined)	none (no result: GLP1R ag, D3 antag)
O=C1C=CC(=O)N1c1ccccc1N1C(=O)C=CC1=O	D3 antag -113, GLP1R inv ag inconclusive
CC(=O)c1sc2c(c1OC(=O)c1ccc(Cl)cc1Cl)c(=O)n(-c1ccccc1)c(=S)n2-c1ccccc1	GLP1R inv ag 7.9µM
COc1ccc(NC(=O)c2ccc(CN3CCc4ccccc4C3)cc2)cc1OC	D3 antag -64.5
CC(C)(C)c1ccc(C(=O)NCC(c2cccs2)S(=O)(=O)c2cccs2)cc1 (centres undefined)	GLP1R inv ag inconclusive (no result: GLP1R ag, D3 antag)
COc1cccc(-n2c(=O)c3cc(OC)c(OC)cc3n(CC(=O)Nc3ccccc3)c2=O)c1	none (no result: D3 antag)
CCCn1cc(CN2CCCC(C(=O)c3ccc4c(c3)OCO4)C2)c(C)n1 (centres undefined)	D3 antag -53.5, GLP1R inv ag inconclusive
CCOC(=O)C1=C(C)c2ccccc2N(S(=O)(=O)C(F)(F)F)C1C(=O)OCC (centres undefined)	none
COc1cc(CN2CC(=O)N(c3ccc(C)cc3)C2=S)cc(OC)c1OC	none
C[C@@H]1CN([C@H](C)CO)C(=O)Cc2cc(NS(=O)(=O)c3ccc(Cl)cc3)ccc2O[C@H]1CN(C)Cc1ccc(C(F)(F)F)cc1	D3 ag 36.6, GLP1R inv ag 10µM
CCc1ccc2c(c1)N(CC(C)CN(C)C)c1ccccc1S2 (centres undefined)	none (no result: GLP1R ag, D3 antag, GLP1R inv ag)
Cc1ccc(CSc2cn(CC(=O)N3CCCC3)c3ccccc23)cc1	GLP1R inv ag inconclusive (no result: GLP1R ag, D3 antag)
CN(CC(=O)NCCN1CCN(c2ccccc2)CC1)S(=O)(=O)c1ccc2c(c1)CCC(=O)N2	D3 antag -64.0
CCOc1ccc(/C(O)=C/C(=O)C(=O)Nc2ccc(S(=O)(=O)NC(C)=O)cc2)cc1	D3 antag -60
O=C(NC(=S)Nc1ccccn1)c1ccc(-c2ccccc2)cc1	D3 antag inconclusive, GLP1R inv ag inconclusive
CN(Cc1ccccc1)CC(O)COc1ccc(CNCc2ccc(Cl)s2)cc1 (centres undefined)	D3 antag inconclusive, GLP1R inv ag 4.5µM
COc1cccc(CN2C(=O)CN(C3CCCCC3)C(=O)C2c2ccc(OC)c(OC)c2)c1 (centres undefined)	none (no result: GLP1R ag, D3 antag)
O=C(c1ccccc1)N1CCCCC1CCN1CCCCC1 (centres undefined)	none (no result: GLP1R ag, D3 antag)
COc1ccc(CCNCC(O)COc2ccc(Cl)cc2)cc1OC (centres undefined)	GLP1R inv ag inconclusive
Cc1ccc(-c2c(C(=O)N3CCN(c4cccc(C)c4)C(C)C3)oc(=O)c3ccccc23)cc1 (centres undefined)	GLP1R inv ag inconclusive (no result: D3 antag)
Cc1ccccc1C(=O)N1CC/C(=N/OS(=O)(=O)O)c2ccc(Cl)cc21	none (no result: D3 antag, D3 ag, GLP1R inv ag)
COc1ccc(-c2ccc(OC)c([C@H]3[C@H]4C=CC[C@@H](C)[C@@H]4C(=O)N3Cc3ccccc3)c2)cc1	D3 antag -52
Cc1ccc(N2CCN(CC(O)COc3cccc4ccccc34)CC2)cc1 (centres undefined)	GLP1R inv ag 11.2µM
NC(=O)CSc1nnnn1-c1cccc(O)c1	none (no result: GLP1R ag, D3 antag)
CCOc1ccccc1NC(=O)CN(CCc1ccccc1)S(=O)(=O)c1ccc(C)cc1	GLP1R inv ag 10µM (no result: GLP1R ag, D3 antag)
OC[C@@H]1CN(Cc2ccc(-c3ccccc3)cc2)C[C@H](n2cnc3c(Nc4ccccc4)ncnc32)O1	GLP1R inv ag 4.5µM
CCOc1ccccc1NC(=O)Cn1nc2c3cc(F)ccc3n(Cc3cccc(C)c3)cc-2c1=O	none (no result: GLP1R ag, D3 antag)
